Where “and” joins values, the source holds several entries; their conditions need not be identical. Equal values may be shown once. The whole screen tested about 5,500 compounds, of which about 2,000 (36%) were called active. Not shown: some 18% with an inconclusive outcome. No stated cut-off is given here; in the data, active means normalized growth mostly below about 0.91 (no sharp cut-off); inconclusive means no clear call, values can overlap the other calls; inactive means mostly above about 0.92. Some of the results follow.
Experiment: chemical genetic growth profiling, strain panel (AID 1159580);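 further: tested at 20 µM; growth read once vehicle control cultures reached saturation at 30 °C; 1 = growth at the plate median or of vehicle wells; lower values mean less growth of the strain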
Settings: S. cerevisiae deletion strains, growth OD

Measured: normalized growth

CNC(=O)O/N=C(\C)SC
inactive: locus YAL013W, strain DEP1, active compounds read low 1 | locus YAL021C, strain ccr4, active compounds read low 0.987 | locus YAL026C, strain drs2, active compounds read low 1 | locus YAL030W, strain snc1, active compounds read low 1.01 | locus YBL061C, strain skt5, active compounds read low 1 | locus YBR009C, strain hhf1, active compounds read low 1.01 | locus YBR021W, strain FUR4, active compounds read low 1.03 | locus YBR023C, strain chs3, active compounds read low 1 | locus YBR171W, strain sec66, active compounds read low 1 | locus YBR229C, strain ROT2, active compounds read low 1.01 | locus YBR231C, strain swc5, active compounds read low 1 | locus YBR279W, strain paf1, active compounds read low 0.999 | locus YCL011C, strain gbp2, active compounds read low 1.01 | locus YCL016C, strain dcc1, active compounds read low 0.998 | locus YCL029C, strain bik1, active compounds read low 0.983 | locus YCL061C, strain MRC1, active compounds read low 1 | locus YCL069W, strain vba3, active compounds read low 1 | locus YCR088W, strain abp1, active compounds read low 1 | locus YDL005C, strain med2, active compounds read low 1 | locus YDL035C, strain GPR1, active compounds read low 1.02 | locus YDL040C, strain nat1, active compounds read low 0.999 | locus YDL074C, strain BRE1, active compounds read low 1.07 | locus YDL101C, strain DUN1, active compounds read low 1.02 | locus YDL134C, strain PPH21, active compounds read low 1.01 | locus YDL185W, strain tfp1, active compounds read low 0.988 | locus YDL192W, strain arf1, active compounds read low 0.981 | locus YDR001C, strain nth1, active compounds read low 1 | locus YDR069C, strain doa4, active compounds read low 1 | locus YDR101C, strain arx1, active compounds read low 0.983 | locus YDR137W, strain rgp1, active compounds read low 1.01 | locus YDR150W, strain NUM1, active compounds read low 1.01 | locus YDR159W, strain sac3, active compounds read low 1 | locus YDR162C, strain NBP2, active compounds read low 0.987 | locus YDR195W, strain ref2 0.971 | locus YDR297W, strain sur2, active compounds read low 1.02 | locus YDR318W, strain mcm21, active compounds read low 0.994 | locus YDR334W, strain swr1, active compounds read low 0.999 | locus YDR335W, strain msn5, active compounds read low 0.997 | locus YDR388W, active compounds read low 0.984 | locus YDR392W, strain spt3, active compounds read low 1 | locus YDR502C, strain sam2, active compounds read low 0.993 | locus YEL003W, strain gim4, active compounds read low 1 | locus YEL037C, strain rad23, active compounds read low 1 | locus YEL061C, strain CIN8 (second series), active compounds read low 1 | locus YEL061C, strain CIN8, active compounds read low 1.01 | locus YER015W, strain faa2, active compounds read low 0.982 | locus YER016W, strain bim1, active compounds read low 1 | locus YER110C, active compounds read low 0.977 | locus YER111C, strain swi4, active compounds read low 0.996 | locus YER155C, strain BEM2 (second series), active compounds read low 1.01 | locus YER155C, strain BEM2, active compounds read low 1.01 | locus YER167W, strain BCK2, active compounds read low 0.993 | locus YFR010W, strain ubp6, active compounds read low 0.997 | locus YGL078C, strain dbp3, active compounds read low 0.98 | locus YGL086W, strain mad1, active compounds read low 0.984 | locus YGL167C, strain pmr1, active compounds read low 0.996 | locus YGL173C, strain kem1, active compounds read low 0.991 | locus YGL227W, strain vid30, active compounds read low 1.01 | locus YGL240W, strain doc1, active compounds read low 0.987 | locus YGL248W, strain PDE1, active compounds read low 1.04 | locus YGL253W, strain hxk2, active compounds read low 0.998 | locus YGR078C, strain PAC10, active compounds read low 1 | locus YGR135W, strain pre9, active compounds read low 0.998 | locus YGR229C, strain SMI1, active compounds read low 1.03 | locus YGR252W, strain gcn5, active compounds read low 0.986 | locus YHR013C, strain ard1, active compounds read low 0.998 | locus YHR027C, strain rpn1, active compounds read low 0.989 | locus YHR030C, strain SLT2, active compounds read low 0.988 and 1.07 | locus YHR079C, strain IRE1 (second series), active compounds read low 0.993 | locus YHR079C, strain IRE1, active compounds read low 1.05 | locus YHR094C, strain hxt1, active compounds read low 0.983 | locus YHR129C, strain ARP1, active compounds read low 1.01 | locus YHR142W, strain chs7, active compounds read low 1.01 | locus YHR200W, strain rpn10, active compounds read low 0.99 | locus YIL066C, strain RNR3, active compounds read low 1.03 | locus YIL073C, strain SPO22, active compounds read low 0.995 | locus YIL125W, strain kgd1, active compounds read low 0.986 | locus YIR030C, strain dcg1, active compounds read low 0.98 | locus YJL092W, strain hpr5, active compounds read low 0.996 | locus YJL095W, strain BCK1 (second series), active compounds read low 0.996 | locus YJL095W, strain BCK1, active compounds read low 1.01 and 1.04 | locus YJL115W, strain asf1, active compounds read low 1 | locus YJL129C, strain trk1, active compounds read low 1.01 | locus YJL134W, strain LCB3, active compounds read low 1.02 | locus YJL154C, strain vps35, active compounds read low 0.999 | locus YJL164C, strain tpk1, active compounds read low 1 | locus YJL166W, strain qcr8, active compounds read low 1 | locus YJL168C, strain set2, active compounds read low 0.989 | locus YJL187C, strain SWE1 (second series), active compounds read low 1.01 | locus YJL187C, strain SWE1, active compounds read low 1.02 | locus YJR043C, strain POL32, active compounds read low 1.01 | locus YJR066W, strain TOR1, active compounds read low 0.988

Reference: PubChem BioAssay AID1159580 (chemical genetic matrix, 2015)
